Mcl1 Noxa PPI: Mcl-1/Noxa interaction inhibition; Q07820; 220,000 tested, 1.5% active; inhibition, % at 21.7 µM; AID 1022; TR-FRET Mcl-1/Noxa peptide binding, 2 h;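 active means compounds that cut the protein-peptide binding signal by more than 50% relative to plate controls in a single-dose test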;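 further: His-tagged Mcl-1 with rhodamine Noxa BH3 peptide and terbium anti-His antibody; 0% = Mcl-1 plus Noxa peptide wells and 100% = peptide-only wells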
Target sequence (Q07820 whole entry, looked up): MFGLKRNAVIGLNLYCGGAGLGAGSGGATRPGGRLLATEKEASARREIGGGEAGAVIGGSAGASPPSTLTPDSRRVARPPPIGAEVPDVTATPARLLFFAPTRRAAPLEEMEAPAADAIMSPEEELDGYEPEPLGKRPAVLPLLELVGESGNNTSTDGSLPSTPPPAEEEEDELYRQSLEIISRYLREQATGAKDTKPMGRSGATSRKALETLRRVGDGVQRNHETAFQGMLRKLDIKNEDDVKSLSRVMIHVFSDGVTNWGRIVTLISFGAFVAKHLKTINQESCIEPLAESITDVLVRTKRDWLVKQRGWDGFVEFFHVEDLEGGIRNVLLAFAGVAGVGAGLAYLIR
Mcl1-Bid inh: disrupts binding of human Mcl-1 to Bid peptide | TR-FRET Mcl-1/Bid-Dy647 peptide binding, 1536-well | 220,000 tested, 0.97% active | inhibition, % at 21.7 µM | AID 1021;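 active means compounds that cut the binding signal by more than half at the single screening dose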;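 further: His-tagged Mcl-1 with europium anti-His antibody binding Bid BH3 peptide; 0% = Mcl-1 plus peptide wells and 100% = peptide-only wells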
Pf gamet viab: inhibitors of late stage P. falciparum gametocyte viability. P. falciparum stage V gametocytes, ATP luminescence, 24 h. inhibition, % at 10.9 µM. 150,000 tested, 0.065% active;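 active means inhibition above the mean plus 3 SD of compounds within the control limits, set per campaign, cut at about 38% in these data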;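 further: 0% = DMSO wells and 100% = medium only without gametocytes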
14-3-3 Bad inh: disrupts binding of bovine 14-3-3 zeta to phospho-Bad peptide | AID 781 | inhibition, % at 21.7 µM | P63103 | TR-FRET 14-3-3zeta/Dy647-pBad peptide displacement, 1 h | 220,000 tested, 0.71% active;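 active means inhibition above about 70%, limit read from the data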;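 further: 0% = full 14-3-3 plus peptide FRET controls and 100% = background without 14-3-3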
Target sequence (P63103 whole entry, looked up): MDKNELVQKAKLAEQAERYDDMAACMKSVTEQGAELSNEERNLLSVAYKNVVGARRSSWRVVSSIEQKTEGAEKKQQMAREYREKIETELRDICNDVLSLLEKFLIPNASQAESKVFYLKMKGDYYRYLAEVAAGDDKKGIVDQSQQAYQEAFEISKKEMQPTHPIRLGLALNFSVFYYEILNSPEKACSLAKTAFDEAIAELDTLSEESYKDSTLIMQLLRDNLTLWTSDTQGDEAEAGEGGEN
Bim-Mcl-1: inhibitors of Bim-Mcl-1 interaction, human. Q07820. Bead-based flow cytometry, Bim peptide-Mcl-1 binding. inhibition, % at 10 µM. 190,000 tested, 0.1% active; in the data active means inhibition above about 40%;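 further: 0% = no compound tracer wells and 100% = peptide blocker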
eIF4E-4G inh: blocks eIF4E binding to eIF4G; TR-FRET eIF4E-eIF4GI(517-606) binding, 2 h; inhibition, % at 21.7 µM; 220,000 tested, 0.37% active;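 active means inhibition above about 30%, limit read from the data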;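 further: 0% = full FRET control wells and 100% = background wells lacking eIF4GI fragment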
Starred values were filed as active, the others as inactive; i = inactive; / = no result shown; [ ] = another dose, or the depositor's remark. Compounds with a hit are over-represented: about 2.7% of the library has one in this group of screens.

SMILES	Mcl1 Noxa PPI	Mcl1-Bid inh	Pf gamet viab	14-3-3 Bad inh	Bim-Mcl-1	eIF4E-4G inh
O=C(COC(=O)c1cncc(Br)c1)NCc1ccco1	56*	-30	/	0	-1	-7
CC(=O)Oc1ccc(C(c2ccc(OC(C)=O)cc2)c2ccccn2)cc1	32	87*	/	-5	-2	4
COc1ccc2nc(N3C(=O)/C(=C/c4ccccc4)NC3=S)sc2c1	64*	17	-2	8	-4	9
CN(C)c1nc(Nc2ccccc2)nc(Oc2ccc(=O)[nH]n2)n1	-16	-15	/	11	-1	2
COC(=O)N=Nc1c(O)[nH]c2ccc(Br)cc12	-12	-22	13	-2	/	-2
C=C1CCN([C@@H](C)C(=O)NCc2ccc(Cl)cc2)S(=O)(=O)c2ccccc21	10	-44	/	0	/	2
Cn1c(N2CCC(C(N)=O)CC2)nc2c1c(=O)n(Cc1cccc(Br)c1)c(=O)n2C	-15	-5	/	-10	-1	-4
CC(C)CN1CCC(C(=O)N2CCN(c3ccccc3F)CC2)CC1	29	-5	-9	38	-5	1
O=C(O)c1cccc(S(=O)(=O)Nc2ccc3[nH]c(=O)[nH]c3c2)c1	40	-72	-16	-2	/	7
Cc1ccc(-c2nnc(Cc3ccc(Cl)cc3)o2)cc1	-21	-6	/	3	40*	-1
Cc1ccc(C(=O)N/N=C/c2ccc(-c3ccccc3[N+](=O)[O-])o2)cn1	19	-30	-7	5	0	0
Cc1ccc(-c2nc3ccccc3[nH]2)cc1NC(=O)c1ccc2c(c1)OCO2	22	-1	/	-4	-3	-9
COc1ccc(C(=O)Nc2ccccc2C(=O)NC(Cc2ccc(O)cc2)C(=O)NNC(=O)c2ccc(C)cc2)cc1 (configuration not stated)	-114	57*	-6	79*	-1	17
O=C(CCCN1C(=O)c2ccccc2C1=O)OC1CSCC1NC(=O)c1ccccc1 (configuration not stated)	-19	-57	/	-17	-2	9
Cc1ccc2nsnc2c1S(=O)(=O)NCCc1c(C)[nH]c2ccc(F)cc12	8	55*	/	5	0	-3
COc1ccc2[nH]c3c(=O)n(Cc4ccc(C(=O)N5CCCC5)cc4)c(=S)[nH]c3c2c1	78*	-34	-14	1	0	-1
Cc1ccccc1S(=O)(=O)Nc1nc2ccccc2nc1N1CCOCC1	3	4	/	46	0	0
COc1cc(NC(=O)C2CCN(S(=O)(=O)c3cccc4nonc34)CC2)cc(OC)c1	10	81*	-10	-11	3	5
COc1ccc(NC(=O)/C(Cl)=C(/Cl)S(=O)Cc2ccc(Cl)cc2)cn1 (configuration not stated)	53*	36	-11	-4	-9	-1
O=[N+]([O-])c1cccc(N=Cc2sc3ccccc3c2O)c1	59*	38	/	84*	0	21
O=C(c1ccncc1)N1CCN(c2cccc(C(F)(F)F)c2)CC1	57*	-24	/	-9	0	6
Cc1cccc2nc(COc3ccc(Cl)c4cccnc34)cn12	12	-13	5	-23	0	0
Oc1ccc(/C=N/n2cc(-c3ccccc3)[nH]c2=S)cc1	73*	-41	/	-6	-9	-3
Cc1ccc(C2=NN=C(NC(=O)CSc3nnc4c5ccccc5n(C)c4n3)SC2)cc1	63*	-3	/	4	-1	3
CSCCC(NC(=O)c1ccccc1C)C(=O)O (configuration not stated)	15	-33	/	-6	-1	-2
SMILES	Mcl1 Noxa PPI	Mcl1-Bid inh	Pf gamet viab	14-3-3 Bad inh	Bim-Mcl-1	eIF4E-4G inh
C#Cc1ccc(C(=O)Nc2cc(C(N)=O)ccc2N2CCOCC2)cc1	51*	-6	22	-3	2	-13
O=C1C2C3C=CC(C3=C(c3ccccc3)c3ccccc3)C2C(=O)N1Cc1ccccc1 (configuration not stated)	64*	20	/	16	0	2
C/C=C(\C)CN1CCN(c2ccccc2F)CC1	25	53*	/	13	-5	-6
O=C(Nc1cccc2ccccc12)c1ccc(Br)o1	-11	-29	/	-6	3	47*
Cn1c(N)c(C(=O)COC(=O)c2cc(-c3ccco3)nc3ccccc23)c(=O)n(Cc2ccccc2)c1=O	106*	15	/	1	-2	5
CC(=O)Nc1ncc2c(n1)CC(c1ccco1)CC2=O (configuration not stated)	1	-6	/	0	-1	-6
CCn1nnc2cc(C(=O)O)ccc21	-2	-40	1	1	/	4
COc1ccc(CN2CCn3ncc(C(=O)Nc4cccc(C)c4)c3C2=O)cc1	2	-26	-18	5	-2	6
Cc1cc(C)n(-c2nnc(NC34CC5CC(CC(C5)C3)C4)nn2)n1	5	-67	/	18	4	13
Nc1scc2c(C(=O)N/N=C/c3ccc(Cl)cc3)nn(-c3ccccc3)c(=O)c12	94*	4	16	-3	1	-6
Cc1cc(NS(=O)(=O)c2ccc(Nc3nc(-c4sc(NC(=O)c5ccccc5)nc4C)cs3)cc2)no1	117*	-27	/	7	1	-4
CC(C)C(NC(=O)c1ccccc1F)C(=O)OCC(=O)c1ccc(F)cc1 (configuration not stated)	-10	-19	/	-13	0	2
Cc1[nH]n(C(N)=S)c(=O)c1N=Nc1ccc(S(=O)(=O)N2CCCCCC2)cc1	-26	-258	7	-21	51*	4
O=C1C(C=NCc2cccnc2)=C(O)c2ccccc21	-31	-1	-42	-2	0	4
COc1ccc(Cl)cc1C(Nc1cccnc1)c1ccc2cccnc2c1O (configuration not stated)	46	97*	-16	28	0	27
COc1cc(/C=C2/C(=O)NN(c3cccc(F)c3)C2=O)ccc1OC(=O)c1ccco1	33	-38	-15	-5	-3	9
COc1ccc(O)c(C(=O)/C=C/c2cc3ccccc3o2)c1	14	67*	-1	0	/	-1
Cc1nc([N+](=O)[O-])cn1-c1nc2ccccn2c1[N+](=O)[O-]	4	5	/	4	/	1
NC(=O)c1sc2nc3c(c(-c4ccco4)c2c1N)CCC3	25	-26	24	13	10	5
Cc1cc(=O)oc2c(CN3CCCCC3)c(O)c(Cl)cc12	0	8	/	73*[fluorescence artefact?]	0	-17
CN(C)/C=C/C(=O)Oc1ccc(Cl)cc1Cl	1	-17	/	-18	1	3
S=C(Nc1ccccc1Cl)N(Cc1ccccc1)Cc1ccccn1	4	-28	-13	-6	0	-1
Cc1ccc(NC(=O)CSc2nnc(-c3ccncc3)n2C)cc1S(=O)(=O)N1CCOCC1	11	-8	-9	-9	1	1

Source: PubChem BioAssay
